Measurements: the supplement of paper PMC9694430
Structures can show the parent of a compound that is named as a salt.

Legend:
Assay in all cases: thermal shift delta Tm vs DMSO control; higher = stronger stabilization (binding)
Conditions in all cases: 12.5 µM; protein concentration 2 µM
[1] = system: LOC_OS01G01410-cb001
Outline: (§1)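 Purified, E. coli-expressed rice kinase domain constructs were tested by differential scanning fluorimetry in 96-well plates: 19.5 μl of 2 μM kinase in 100 mM potassium phosphate pH 7.5, 150 mM NaCl, 10% glycerol, 5 × SYPRO Orange, plus compound in DMSO. Fluorescence was read from 25°C to 95°C at 0.05°C/s. Melting temperatures came from Boltzmann fits, and the shift is the triplicate mean relative to protein with DMSO alone.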

[2] = system: LOC_OS01G02750-cb003
Outline: as §1

[3] = system: LOC_OS01G10900-cb004
Outline: as §1

[4] = system: LOC_OS01G13800-cb001
Outline: as §1

[5] = system: LOC_OS01G14860-cb001
Outline: as §1

[6] = system: LOC_OS01G21960-cb002
Outline: as §1

[7] = system: LOC_OS01G39600-cb002
Outline: as §1

[8] = system: LOC_OS01G48390-cb002
Outline: as §1

[9] = system: LOC_OS01G51400-cb002
Outline: as §1

[10] = system: T1, LOC_OS01G52050-cb004
T1 sequence (whole entry): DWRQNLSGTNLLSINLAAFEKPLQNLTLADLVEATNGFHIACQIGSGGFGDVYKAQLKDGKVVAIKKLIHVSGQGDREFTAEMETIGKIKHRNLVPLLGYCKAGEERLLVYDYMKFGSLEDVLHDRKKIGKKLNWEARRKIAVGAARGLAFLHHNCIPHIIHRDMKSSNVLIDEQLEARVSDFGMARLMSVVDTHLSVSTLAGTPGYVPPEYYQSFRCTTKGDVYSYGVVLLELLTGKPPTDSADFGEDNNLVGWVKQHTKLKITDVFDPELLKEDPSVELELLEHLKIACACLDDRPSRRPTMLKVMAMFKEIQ
Outline: as §1

[11] = system: LOC_OS01G57100-cb003
Outline: as §1

[12] = system: LOC_OS01G60330-cb001
Outline: as §1

[13] = system: LOC_OS01G60700-cb002
Outline: as §1

[14] = system: LOC_OS01G63280-cb003
Outline: as §1

[15] = system: LOC_OS01G67340-cb003
Outline: as §1

[16] = system: LOC_OS01G70970-cb002
Outline: as §1

[17] = system: LOC_OS02G07810-cb001
Outline: as §1

[18] = system: LOC_OS02G08530-cb003
Outline: as §1

[19] = system: LOC_OS02G14120-cb001
Outline: as §1

[20] = system: LOC_OS02G17970-cb001
Outline: as §1

Structure (SMILES) | thermal shift delta Tm [1] [°C] | thermal shift delta Tm [2] [°C] | thermal shift delta Tm [3] [°C] | thermal shift delta Tm [4] [°C] | thermal shift delta Tm [5] [°C] | thermal shift delta Tm [6] [°C] | thermal shift delta Tm [7] [°C] | thermal shift delta Tm [8] [°C] | thermal shift delta Tm [9] [°C] | thermal shift delta Tm [10] [°C] | thermal shift delta Tm [11] [°C] | thermal shift delta Tm [12] [°C] | thermal shift delta Tm [13] [°C] | thermal shift delta Tm [14] [°C] | thermal shift delta Tm [15] [°C] | thermal shift delta Tm [16] [°C] | thermal shift delta Tm [17] [°C] | thermal shift delta Tm [18] [°C] | thermal shift delta Tm [19] [°C] | thermal shift delta Tm [20] [°C]
Cc1cc(CN2CCN(c3c(Br)cnc4nc(-c5ccc(N6CCN(C)CC6)cc5)[nH]c34)CC2)no1 | 4.15 | 1.45 | 1.57 | 0.82 | 0.83 | 2.01 | 4.92 | 3.13 | 0.84 | 0.67 | 0.54 | 3.22 | 0.17 | 0.23 | 1.36 | 1.3 | 0.7 | 0.33 | 4.66 | 0.14
CCN(CC)CCNC(=O)c1c(C)[nH]c(/C=C2\C(=O)Nc3ccc(-c4csc(-c5ccccc5)n4)cc32)c1C [Amcasertib (BBI503)] | 3.77 | 0.02 | 5.39 | -0.01 | 1.64 | 1.66 | 4.12 | -0.28 | 0.02 | -0.1 | 0.34 | 0.8 | -0.11 | 0.21 | 0.03 | 0.3 | -0.19 | 3.7 | 4.69 | -0.15
CCN(CC)CCCCNc1ncc2cc(-c3cc(OC)cc(OC)c3)c(NC(=O)NC(C)(C)C)nc2n1 | 0.27 | 1.32 | 0.9 | 0.29 | 0.28 | 0.43 | -0.12 | 1.3 | 0.23 | 0.11 | 0.87 | 0.35 | 0.92 | 0.87 | 0.05 | 0.05 | 0.72 | 0.6 | -0.08 | 0.18
CC[C@H](CO)Nc1nc(NCc2ccccc2)c2ncn(C(C)C)c2n1 [Roscovitine (Seliciclib,CYC202)] | 1.5 | 0 | 0.05 | 0.22 | 0.12 | 0.12 | 0.5 | 0.22 | 0.03 | 0.24 | 0.43 | 0.99 | 0.89 | 0.16 | -0.54 | 0.28 | 0.93 | 0.8 | 0.04 | 0.31
Cc1cc(Nc2nc(N[C@@H](C)c3ccc(F)cc3)c(C#N)cc2F)n[nH]1 | 4.59 | 1.83 | 0.46 | -0.07 | 5.09 | 1.28 | 4.3 | 5.61 | 0.07 | 0.63 | 0.56 | 7.34 | 0.15 | 0.61 | -0.08 | 1.7 | 0.48 | 1.49 | 7.95 | 0.2
COc1ccc(COc2cc3oc(=O)c4cc(C(C)O)ccc4c3cc2OC)cc1 (stereo not given) [Palomid 529 (P529)] | 0.67 | 0.16 | 1.07 | 0.03 | 0.14 | 0.64 | -0.21 | 0.4 | 0 | 0.04 | 2.39 | 1.07 | 1.23 | 0.19 | 0.25 | 0.51 | 0.98 | 1.87 | 1.04 | 0.5
Cc1ccc(NC(=O)c2ccc(CN3CCN(C)CC3)cc2)cc1Nc1nccc(-c2cccnc2)n1 [Imatinib Mesylate (STI571)] | 1.08 | 0.88 | 1.18 | 0.6 | 0.15 | 0.23 | 0.07 | 0.86 | 0.08 | 0.02 | 1 | 0.66 | 0.7 | 0.06 | -0.58 | -0.12 | 0.51 | 1.09 | 0.52 | 0.04
CNC(=O)c1cc(Oc2ccc3nc(N[C@@H]4CCCC[C@H]4O)sc3c2)ccn1 | 0.03 | 2.05 | 1.18 | 0.41 | -0.2 | 0.67 | -0.55 | 0.91 | 0.42 | 0.41 | 1.55 | 0.59 | 1.46 | 0.76 | 1.16 | 0.25 | 0.97 | 0.76 | -0.02 | 0.53
CCn1c(N)c(C(=O)NC)c(=O)c2ccc(C#CC(C)(O)COC)nc21 (stereo not given) | 0.45 | 0.44 | -0.01 | -0.17 | 0.21 | 0.3 | -1.69 | 0.18 | 0.37 | 0.36 | 0.95 | 1.02 | 1.1 | 0.41 | 0.38 | 1.97 | 0.99 | 1.25 | 1.34 | 0.48
CC1(C)OC(=O)C=C[C@]2(C)[C@H]3CC[C@@]4(C)[C@H](c5ccoc5)OC(=O)[C@H]5O[C@]54[C@]3(C)C(=O)C[C@@H]12 [Obacunone] | 0.06 | 0.16 | 0.26 | 0.37 | 0.35 | 0.13 | -0.45 | 0.82 | -0.06 | 3 | 1.14 | 0.6 | 0.14 | 0.26 | 0.19 | 0.13 | 0.27 | 0.44 | 0.92 | 0.03
COc1ccc2c(Oc3ccc(NC(=O)c4c(C)n(CC(C)(C)O)n(-c5ccccc5)c4=O)nc3)ccnc2c1 | 0.36 | 1.62 | 0.28 | -0.07 | 1.58 | 0.62 | -0.29 | 0.51 | 0.18 | 1.2 | 1.79 | 0.76 | 0.86 | 1.14 | 0.79 | 0.65 | 1.3 | 0.98 | 5.4 | 0.76
O=C1NC(=O)C(c2cnc3ccccn23)=C1c1cn2c3c(cc(F)cc13)CN(C(=O)N1CCCCC1)CC2 | 0.36 | 0.62 | 0.19 | 0.44 | 4.55 | 2.13 | 5.95 | 0.1 | 0.37 | 0.22 | 1.16 | 3.68 | 2.25 | 0.82 | 0.19 | 0.64 | 1.59 | 1.8 | 0.04 | 2.16
